# Bioassay records: PubChem BioAssay, several laboratories
# Shown are actives, neighbours in structure and some others; about 3.1% of the full set was active somewhere.
# SSB-PriA inh – blocks PriA binding to SSB C-terminal tail; AlphaScreen SSBct-PriA binding, biotinylated peptide; actives 0.6% (n = 430,000); AID 1272365; inhibition, % at 33 µM; in the data active = inhibition mostly above about 37%, no sharp cut-off; inactive = mostly below about 20%;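 note: plate controls were negative control peptide for no effect and reference peptide for full effect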
# Anthrax LF prot – anthrax lethal factor protease inhibition; P15917; multiplex microsphere protease cleavage assay, LF; inhibition, % at 10 µM; actives 0.12% (n = 360,000); AID 588501; note: plate controls were buffer without enzyme for full effect and enzyme alone for no effect
# BoNT-A LC inh2 – inhibitors of Botulinum neurotoxin A light chain protease; inhibition, % at 10 µM; multiplex microsphere protease substrate cleavage, flow cytometry; actives 0.17% (n = 360,000); note: plate controls were buffer without enzyme for full effect and enzyme alone for no effect
# Bead autofluor – counter-screen for toxin protease inhibitors: compound fluorescence; compound autofluorescence counterscreen, microsphere flow cytometry; hits give high values; fluorescence intensity (test concentration not listed); AID 624483; actives 3.1% (n = 360,000); in the data active = fluorescence intensity above about 16000; inconclusive = no clear call, values can overlap the other calls
# BoNT F protease – inhibitors of Botulinum neurotoxin F light chain protease; Multiplex microsphere protease cleavage assay, flow cytometry; inhibition, % at 10 µM; actives 0.22% (n = 360,000); AID 588497; in the data active = inhibition above about 35%, passing the limit was not always enough; inconclusive = no clear call, values can overlap the other calls; note: plate controls were buffer without enzyme for full effect and enzyme alone for no effect
# Starred values were filed as active, the others as inactive; ? = inconclusive; / = no result shown; ! = repeats disagree. Cut-off read from the data, not from the text of the source, unless noted: active = inhibition above about 30%; inconclusive = no clear call, values can overlap the other calls; inactive = below that.
SMILES,SSB-PriA inh,Anthrax LF prot,BoNT-A LC inh2,Bead autofluor,BoNT F protease
Cc1cc(C)nc(NS(=O)(=O)c2ccc(N3C(=O)C4CC=C(Cl)CC4C3=O)cc2)n1 (stereo not drawn),-3,-3,4,18775*,2
CCOc1ccc(NC(=O)C(=O)NCC(c2ccc3c(c2)CCN3C)N(C)C)cc1 (stereo not drawn),0,/,/,/,/
CCC(=O)c1ccc(OC[C@@H](O)CN2CCN(CCO)CC2)cc1,-9,/,/,/,/
CCn1ncc(C2=NOC(C(=O)Nc3ccc(C)cc3)C2)c1C (stereo not drawn),-10,1,0,4558,13
O=C1CN(C(=O)COC(=O)Cc2ccsc2)c2ccccc2N1,-2,-2,?,23072*,-4
CN(C)c1oc(-c2ccc(OCc3ccccc3)cc2)nc1C#N,3,-6,0,2356,-3
CCN(Cc1ccccc1)C(=O)C1CCN(Cc2ccc(OC)c(OC)c2OC)CC1,-16,1,?,22911*,-1
CSc1ccc(/C=N/n2nnnc2N)cc1,/,-1,1,22907*,1
COc1ccc(NC(=O)CN(C)S(=O)(=O)c2ccccc2)cc1,-30,-4,0,20336*,0
CCOc1ccc2oc(C(=O)N3CCN(c4ccccn4)CC3)c(C)c2c1,-10,-2,1,5614,13
COc1nc(NN=Cc2ccccc2F)nc(N2CCCCC2)n1,-22,/,/,/,/
O=c1/c(=C/c2ccc(F)cc2F)sc2nc3ccccc3n12,40*,/,/,/,/
COc1ccc(C(=O)NCC(=O)O)cc1,5,-4,-2,17003*,-8
O=C(Nc1c(C(=O)N2CCOCC2)cnn1-c1ccccc1)c1ccccc1F,8,0,-1,6084,-2
Cc1ccn(-c2ccc(Nc3ccc(NC(=O)c4c(F)cccc4Cl)cc3)nn2)n1,39*,/,/,/,/
O=C(c1ccc(-c2ccc(F)cc2)cc1)N1CCC(Cc2ncc[nH]2)CC1,-8,/,/,/,/
Cc1ccc(C(=O)ON=C(N)c2ccc(C(F)(F)F)cn2)cc1,-15,/,/,/,/
O=C(Nc1ccc(CN2CCN(c3ccccn3)CC2)cc1)c1ccccc1F,-2,/,/,/,/
COc1ccccc1C1C(C#N)=C(N)Oc2cc(C)n(Cc3ccccn3)c(=O)c21 (stereo not drawn),1,-14,?,?,?
COc1cc(NCCC(=O)c2cccs2)c(OC)cc1Cl,39*,-4,-1,4271,-1
CCN=c1scc(-c2ccco2)n1/N=C/c1ccc(OC)c(O)c1,/,-2,?,24329*,-4
COc1ccccc1N(CN1CCCC1=O)C(=O)COc1ccccc1,2,0,0,16310*,-3
O=C(c1cc(-c2cccs2)on1)N1CCCC(c2nnc(-c3ccsc3)o2)C1 (stereo not drawn),-6,/,/,/,/
O=C(NC(=S)NNC(=O)c1ccccc1O)c1cccnc1,62*,-1,-1,4125,-3
CCOC(=O)c1sc(=S)n(-c2ccc(Cl)cc2)c1SC,-14,-2,0,21737*,-1
SMILES,SSB-PriA inh,Anthrax LF prot,BoNT-A LC inh2,Bead autofluor,BoNT F protease
O=C(Nc1ccc(-c2ccc3nnc(-c4ccccn4)n3n2)cc1)c1ccc(Cl)nc1,1,/,/,/,/
COc1ccc(Cn2ccnc2)cc1Br,-1,0,-1,23086*,-5
CCC(=NCCO)c1c(O)n(-c2ccc(Cl)cc2)c(=O)[nH]c1=O,-12,-6,-3,23929*,-6
FC(F)(F)c1nnc(C2CCN(Cc3ccccc3Cl)CC2)o1,-9,/,/,/,/
CCC(CC)NCc1ccc(OC)cc1OC,-2,2,-1,22992*,-4
CSc1cccc(C(=O)NCc2cccnc2-c2ccsc2)c1,-8,/,/,/,/
Cc1c(Cl)cccc1NC(=O)COc1ccc(S(=O)(=O)N2CCOCC2)cc1,-8,-2,0,16522*,1
CC(C)NC(=O)COc1ncnc2sccc12,-8,-3,2,18786*,2
COc1ccc(OC)c(-c2cc(C(=O)N3CCC4(CC3)OCCS4)n(C)n2)c1,-6,/,/,/,/
Cc1ccc2cccc(OCC(=O)Nc3cccc(S(=O)(=O)N4CCCC4)c3)c2n1,6,1,-1,6018,-13
CCOc1ccc(NS(=O)(=O)c2ccc(C(=O)NCc3ccncc3)cc2)cc1,6,-35,-176,42543*,-232
CCCNC(=O)c1cc(OC)c(OC)cc1[N+](=O)[O-],-10,1,?,24245*,1
CN1CCN(c2ccc(NC(=O)Oc3ccccc3)cc2)CC1,5,-2,-1,2354,6
COc1cnc(-c2ccccn2)nc1Oc1c(C)cccc1C,49*,-6,-2,4461,1
